Measurements: PubChem BioAssay (NCATS)
Results filed as inconclusive are left out. Active and inactive are the calls of the source. Calls follow the shape of the dose curve; as a rule, active = well fitted curve in the direction sought with a large enough effect; inconclusive = small, poorly fitted or top-dose-only effect, or another doubt; inactive = no such curve, though single readings can be large; an effect the other way counts as inactive or inconclusive.

What was measured:
[1] = molecular target: Rap guanine nucleotide exchange factor 3 (Homo sapiens) (UniProt O95398); experiment: Confirmatory qHTS for antagonist of cAMP-regulated guanine nucleotide exchange factor 3 (EPAC1) (AID 1645880); also: nearly all actives have a fitted effect of over 55% in size; also: potency is read from the fitted curve at half-maximal effect
Rap guanine nucleotide exchange factor 3 (Homo sapiens), sequence (O95398 whole entry, looked up): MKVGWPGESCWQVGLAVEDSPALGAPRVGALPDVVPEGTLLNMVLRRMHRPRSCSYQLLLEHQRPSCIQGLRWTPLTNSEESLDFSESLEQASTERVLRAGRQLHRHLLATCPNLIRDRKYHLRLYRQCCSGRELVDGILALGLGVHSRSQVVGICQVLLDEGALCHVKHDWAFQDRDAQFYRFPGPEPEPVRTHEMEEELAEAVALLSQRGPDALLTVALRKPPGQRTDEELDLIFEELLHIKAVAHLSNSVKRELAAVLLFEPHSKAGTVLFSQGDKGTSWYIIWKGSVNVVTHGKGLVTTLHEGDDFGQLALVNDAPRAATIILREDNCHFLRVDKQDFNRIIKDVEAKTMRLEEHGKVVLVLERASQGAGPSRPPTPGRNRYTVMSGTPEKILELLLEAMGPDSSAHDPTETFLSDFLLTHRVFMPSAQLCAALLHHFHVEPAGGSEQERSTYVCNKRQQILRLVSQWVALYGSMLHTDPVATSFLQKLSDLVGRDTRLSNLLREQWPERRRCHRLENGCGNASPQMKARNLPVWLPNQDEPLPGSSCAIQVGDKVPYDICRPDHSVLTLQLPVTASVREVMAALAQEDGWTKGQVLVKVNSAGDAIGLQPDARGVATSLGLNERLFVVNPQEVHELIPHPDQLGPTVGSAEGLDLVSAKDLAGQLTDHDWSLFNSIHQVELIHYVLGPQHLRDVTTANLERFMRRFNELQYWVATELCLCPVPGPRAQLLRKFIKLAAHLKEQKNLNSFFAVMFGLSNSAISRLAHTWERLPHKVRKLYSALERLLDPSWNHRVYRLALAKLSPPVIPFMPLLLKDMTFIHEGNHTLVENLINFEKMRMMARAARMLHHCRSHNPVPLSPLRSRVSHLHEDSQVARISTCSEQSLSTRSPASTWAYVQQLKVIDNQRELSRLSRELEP
In short: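 Nucleotide exchange uses 100 nM EPAC1, 250 nM RAP1B-BODIPY-GDP and 50 uM GDP, with compounds in a concentration-titration series. After 5 min at room temperature, fluorescence (480 nm ex/540 nm em) is read every 5 min for 30 min. Data are normalized to control ATA and DMSO.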

[2] = molecular target: Rap guanine nucleotide exchange factor 3 (Homo sapiens) (UniProt O95398); experiment: Confirmatory qHTS for agonist of cAMP-regulated guanine nucleotide exchange factor 3 (EPAC1) (AID 1645881);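 also: EPAC1 catalysed release of BODIPY-GDP from Rap1B seen as fluorescence loss; 100% = effect of cAMP agonist control; nearly all actives have a fitted effect of over 75% in size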
[3] = molecular target: Rap guanine nucleotide exchange factor 4 (Homo sapiens) (UniProt Q8WZA2); experiment: Confirmatory qHTS for agonist of cAMP-regulated guanine nucleotide exchange factor 4 (EPAC2) (AID 1645884);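 also: nucleotide exchange releases bodipy-GDP from Rap1 and this lowers its fluorescence; % is scaled to controls: 0 for no effect and ±100 for the full control effect; nearly all actives have a fitted effect of over 65% in size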
Rap guanine nucleotide exchange factor 4 (Homo sapiens), sequence (Q8WZA2 whole entry, looked up): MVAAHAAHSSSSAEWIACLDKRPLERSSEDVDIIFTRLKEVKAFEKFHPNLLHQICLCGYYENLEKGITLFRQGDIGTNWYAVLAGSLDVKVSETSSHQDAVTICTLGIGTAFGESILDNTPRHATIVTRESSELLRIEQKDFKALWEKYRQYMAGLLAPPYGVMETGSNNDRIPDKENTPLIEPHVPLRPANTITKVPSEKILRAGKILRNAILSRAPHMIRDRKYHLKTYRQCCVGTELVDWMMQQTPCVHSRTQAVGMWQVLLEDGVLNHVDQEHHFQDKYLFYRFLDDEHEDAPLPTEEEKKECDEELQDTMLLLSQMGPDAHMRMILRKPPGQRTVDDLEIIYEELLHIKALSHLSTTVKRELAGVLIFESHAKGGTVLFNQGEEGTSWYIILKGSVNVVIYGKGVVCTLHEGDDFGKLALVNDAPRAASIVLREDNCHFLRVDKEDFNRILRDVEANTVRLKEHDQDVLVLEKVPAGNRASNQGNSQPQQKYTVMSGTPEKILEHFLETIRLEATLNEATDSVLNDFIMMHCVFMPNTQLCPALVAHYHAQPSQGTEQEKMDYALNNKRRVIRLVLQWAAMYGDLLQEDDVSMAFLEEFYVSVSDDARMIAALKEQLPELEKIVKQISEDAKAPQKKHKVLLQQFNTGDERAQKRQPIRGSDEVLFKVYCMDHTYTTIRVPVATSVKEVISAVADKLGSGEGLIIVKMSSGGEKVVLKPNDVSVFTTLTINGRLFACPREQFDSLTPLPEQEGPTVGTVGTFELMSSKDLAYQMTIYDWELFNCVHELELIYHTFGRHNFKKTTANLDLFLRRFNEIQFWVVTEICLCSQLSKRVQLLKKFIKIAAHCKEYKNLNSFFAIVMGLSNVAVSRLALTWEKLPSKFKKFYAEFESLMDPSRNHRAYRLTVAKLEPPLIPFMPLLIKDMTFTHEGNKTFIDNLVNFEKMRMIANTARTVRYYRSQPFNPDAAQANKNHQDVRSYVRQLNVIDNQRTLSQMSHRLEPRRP

[4] = molecular target: Rap guanine nucleotide exchange factor 4 (Homo sapiens) (UniProt Q8WZA2); experiment: Confirmatory qHTS for antagonist of cAMP-regulated guanine nucleotide exchange factor 4 (EPAC2) (AID 1645885); also: nearly all actives have a fitted effect of over 25% in size; also: potency is read from the fitted curve at half-maximal effect; as to activity change, negative = inhibition: % is scaled to controls: 0 for no effect and ±100 for the full control effect
[5] = molecular target: Rap guanine nucleotide exchange factor 3 (Homo sapiens) (UniProt O95398); experiment: Counterscreen qHTS for antagonist of cAMP-regulated guanine nucleotide exchange factor 3 (EPAC1) (AID 1645888);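 also: fluorescence loss as bound BODIPY-GDP is released from Rap1B; % of control where 0% means no effect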
In short: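 Rap1B–BODIPY-GDP (250 nM) with 50 uM GDP; compounds pin-transferred to 9.74 nM–152 uM final (activator) or from 7.32 nM upwards (inhibitor). Fluorescence Ex/Em 480/540 nm read at 5 and 30 min, then after adding cAMP or buffer, at room temperature.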

Cc1ccc(C(=O)NCCCNC(=O)c2ccco2)cn1
inactive: Potency [1] | Potency [2] | Potency [3] | Potency [4] | Potency [5]

CC(C)c1ccc(NC(=O)c2ccc(Cn3nc(N4CCN(c5ccccc5)CC4)ccc3=O)o2)cc1
active: Potency [1] 84.9 µM
inactive: Potency [2] | Potency [3] | Potency [4] | Potency [5]

Clc1ccc2nc(C3CCCCC3)c(CC3CCCCC3)n2c1
inactive: Potency [1] | Potency [2] | activation [3] -3.07% [at 17.1 µM, percent relative to cAMP agonist control] | Potency [4] | activity change, negative = inhibition [5] -0.327% [at 30.8 µM]

Cc1ccc(N(Cc2cccs2)C(=O)c2ccccc2)cc1
inactive: Potency [1] | Potency [2] | Potency [3] | Potency [4] | Potency [5]

CC(C)(C)n1cnc2cc(NCc3ccccc3Cl)ccc21
inactive: Potency [2] | Potency [3] | Potency [4] | Potency [5]
active: Potency [1] 84.9 µM

COCCn1cnnc1SCC(=O)Nc1sc2c(c1C#N)CCC2
inactive: Potency [1] | Potency [2] | activation [3] 9.93% [at 17.1 µM, percent relative to cAMP agonist control] | Potency [4] | activity change, negative = inhibition [5] 9.73% [at 30.8 µM]

Cc1ccc(C(=O)Nc2ccc(N3CCOCC3)c3nonc23)cc1[N+](=O)[O-]
active: Potency [1] 47.8 µM
inactive: Potency [2] | Potency [3] | Potency [4] | Potency [5]

O=C(NN1C(=O)/C(=C/c2ccc(O)c(O)c2)SC1=S)c1ccccc1
inactive: Potency [2] | Potency [3] | Potency [4] | Potency [5]
active: Potency [1] 7.57 µM

CSc1nc(N2CCOCC2)c2c3c(sc2n1)CCC3
inactive: Potency [1] | Potency [2] | Potency [3] | Potency [4] | Potency [5]

CN(C(=O)c1cc(-c2ccccc2)on1)C1CCCCC1
inactive: Potency [1] | Potency [2] | activation [3] 6.82% [at 17.1 µM, percent relative to cAMP agonist control] | Potency [4] | activity change, negative = inhibition [5] 29.1% [at 30.8 µM]

CCOc1cc(S(=O)(=O)N(CC)CC)ccc1Cl
inactive: Potency [1] | Potency [2] | activation [3] 7.51% [at 17.1 µM, percent relative to cAMP agonist control] | Potency [4] | activity change, negative = inhibition [5] -20.8% [at 30.8 µM]

CCCNC(=O)c1ccc2c(=O)c(O)c(-c3ccsc3)[nH]c2c1
inactive: Potency [1] | Potency [2] | activation [3] -5.87% [at 17.1 µM, percent relative to cAMP agonist control] | Potency [4] | activity change, negative = inhibition [5] -0.0367% [at 30.8 µM]

Cc1cccc(NC(=O)Cn2c(O)c(N=NC(=O)c3ccncc3)c3ccccc32)c1
inactive: Potency [1] | Potency [2] | Potency [3] | Potency [4] | Potency [5]

C/C(=N\NC(=O)c1cc2ccccc2cc1O)c1cc2ccccc2o1
inactive: Potency [2] | Potency [3] | Potency [4] | Potency [5]
active: Potency [1] 37.9 µM

Cc1ccc(C(=O)Nc2ccccc2Oc2ccccc2)o1
inactive: Potency [1] | Potency [2] | activation [3] 4.96% [at 17.1 µM, percent relative to cAMP agonist control] | Potency [4] | activity change, negative = inhibition [5] 1.6% [at 30.8 µM]

CC(=O)NC(c1ccccc1)c1cc(Cl)c2cccnc2c1O (stereo not given)
inactive: Potency [1] | Potency [2] | Potency [3] | Potency [4] | Potency [5]

CCc1ccc(Nc2n[n+](-c3ccccc3)c(-c3cc(OC)c(OC)cc3Br)s2)cc1
inactive: Potency [1] | Potency [2] | Potency [3] | Potency [4] | Potency [5]

CNc1ccc(/C=C(\C#N)C(=O)Nc2ccccn2)cc1[N+](=O)[O-]
inactive: Potency [1] | Potency [2] | activation [3] 0.449% [at 17.1 µM, percent relative to cAMP agonist control] | Potency [4] | activity change, negative = inhibition [5] -23.3% [at 30.8 µM]

COCOCCn1cc(CN2CCS(=O)(=O)N(Cc3ccc(-c4ccc(C)cc4)cc3)C(CC(C)C)C2=O)nn1 (stereo not given)
inactive: Potency [1] | Potency [2] | activation [3] 9.16% [at 17.1 µM, percent relative to cAMP agonist control] | Potency [4] | activity change, negative = inhibition [5] 15.6% [at 30.8 µM]

CCn1c(C)nc2cc(C(=O)N/N=C(\C)c3ccccc3O)ccc21
active: Potency [1] 7.08 µM
inactive: Potency [2] | activation [3] 0.106% [at 17.1 µM, percent relative to cAMP agonist control] | Potency [4] | activity change, negative = inhibition [5] -28% [at 30.8 µM]

COc1ccc(OC)c(/C=C2\N=C(c3ccccc3)OC2=O)c1
inactive: Potency [1] | Potency [2] | Potency [3] | Potency [4] | Potency [5]

CC1(C)OCC(C2CC(c3ccccc3)NS(=O)(=O)O2)O1 (stereo not given)
inactive: Potency [1] | Potency [2] | Potency [3] | Potency [4] | Potency [5]

C#CCOCCOCCOCCNc1nc(N2CCN(C(=O)[C@H](Cc3cc4ccccc4[nH]3)n3cc([C@@H](N)Cc4ccc(O)cc4)nn3)CC2)nc(N2CCN(C(=O)[C@H](Cc3cc4ccccc4[nH]3)n3cc([C@@H](N)CC(C)C)nn3)CC2)n1
inactive: Potency [2] | activation [3] -1.86% [at 17.1 µM, percent relative to cAMP agonist control] | Potency [4] | activity change, negative = inhibition [5] -28.3% [at 30.8 µM]
active: Potency [1] 44.7 µM

COc1cccc(C(=O)C2=NN(C(C)=O)CC2c2ccco2)c1 (stereo not given)
inactive: Potency [1] | Potency [2] | Potency [3] | Potency [4] | Potency [5]

NS(=O)(=O)c1ccc(NC2=CC(=O)C(=O)c3ccccc32)cc1
inactive: Potency [2] | Potency [3] | Potency [5]
active: Potency [1] 26.9 µM | Potency [4] 84.9 µM

O=C(OCC(=O)N1CCCC1=O)c1cc(Cl)ccc1O
inactive: Potency [1] | Potency [2] | Potency [3] | Potency [4] | Potency [5]

COc1ccc(-c2cc(OC(=O)c3ccc(Cl)cc3)c3c(C)oc(C)c3c(=O)c2)cc1
active: Potency [1] 75.7 µM
inactive: Potency [2] | Potency [3] | Potency [4] | Potency [5]

CCCCCCOC(=O)C(C#N)c1nc2ccccc2nc1N1CCOCC1 (stereo not given)
active: Potency [1] 75.7 µM | Potency [4] 75.7 µM
inactive: Potency [2] | Potency [3] | Potency [5]

Cc1ccc(S(=O)(=O)N(C)C)cc1NC(=O)CSc1nc2ncc(Cl)cc2[nH]1
inactive: Potency [1] | Potency [2] | Potency [3] | outcome [4] inactive [at 12.7 µM] | Potency [5]

CCCCN(CCCC)S(=O)(=O)c1ccc(C(=O)Nc2sc3c(c2C(N)=O)CCN(CC)C3)cc1
inactive: Potency [1] | Potency [2] | Potency [3] | Potency [4] | Potency [5]

Cc1cccc(NCC(=O)N/N=C\c2ccc[nH]2)c1
inactive: Potency [1] | Potency [2] | Potency [3] | Potency [4] | Potency [5]

C=CCOc1ccc(/C=C2\SC(=S)N(C(C(=O)O)c3ccccc3)C2=O)cc1 (stereo not given)
active: Potency [1] 31.6 µM
inactive: Potency [2] | activation [3] 3.84% [at 17.1 µM, percent relative to cAMP agonist control] | Potency [4] | activity change, negative = inhibition [5] -23.9% [at 30.8 µM]

Cc1[nH][nH]c(=O)c1C(c1c(C)[nH][nH]c1=O)c1cn(Cc2ccccc2Cl)c2ccccc12
inactive: Potency [2] | Potency [3] | Potency [4] | Potency [5]
active: Potency [1] 75.7 µM

CC(SC1=NCCN1S(=O)(=O)c1ccc(F)cc1)c1ccccc1 (stereo not given)
active: Potency [4] 12 µM
inactive: Potency [1] | Potency [2] | Potency [3] | Potency [5]

Cc1ccc(S(=O)(=O)N2CCC(C(=O)Nc3ccccc3N3CCCCC3)CC2)cc1C
inactive: Potency [1] | Potency [2] | Potency [3] | Potency [4] | Potency [5]

Cc1ccc(C(=O)c2coc3ccc(O)c(Cl)c23)cc1
inactive: Potency [1] | Potency [2] | Potency [3] | Potency [5]
active: Potency [4] 84.9 µM

C=CCSc1nc2ccccc2c(=O)n1C1CCOC(C)(C)C1 (stereo not given)
inactive: Potency [1] | Potency [2] | Potency [3] | Potency [4] | Potency [5]

COc1ccc(NC(=O)c2c[nH]n3c(=O)cc(C4CCN(C(=O)OC(C)(C)C)CC4)nc23)cc1Cl
active: Potency [1] 67.5 µM
inactive: Potency [2] | Potency [3] | Potency [4] | Potency [5]

CCc1cccc(C)c1Nc1c(-c2cccs2)nc2ncccn12
inactive: Potency [1] | Potency [2] | Potency [3] | Potency [4] | Potency [5]

COc1cc(Nc2cc(C)nc3ncnn23)cc(OC)c1
inactive: Potency [1] | Potency [2] | Potency [3] | Potency [4] | Potency [5]

COc1ccc(C=NNc2ccc(S(=O)(=O)Nc3ccccc3C(=O)O)cc2[N+](=O)[O-])c(OC)c1
inactive: Potency [2] | Potency [3] | Potency [4] | Potency [5]
active: Potency [1] 15.1 µM

S=C(Nc1ccccc1)Nc1ccccn1
inactive: Potency [1] | Potency [2] | activation [3] 9.11% [at 17.1 µM, percent relative to cAMP agonist control] | Potency [4] | activity change, negative = inhibition [5] 9.21% [at 30.8 µM]

CC[C@H]1C(c2ccc(F)cc2)=NN(c2ccccc2)[C@@H]1CO
inactive: Potency [1] | Potency [2] | activation [3] 4.16% [at 17.1 µM, percent relative to cAMP agonist control] | Potency [4] | activity change, negative = inhibition [5] -6.73% [at 30.8 µM]

O=C(O)c1ccc(C=C(c2nc3ccccc3s2)c2nc3ccccc3s2)cc1
active: Potency [1] 42.6 µM
inactive: Potency [2] | Potency [3] | Potency [4] | Potency [5]

O=C(/C=C/c1ccc2c(c1)OCO2)Nc1cc(S(=O)(=O)N2CCOCC2)ccc1N1CCOCC1
inactive: Potency [1] | Potency [2] | Potency [3] | Potency [4] | Potency [5]

COC(=O)c1c(SC)nc2ccccc2c1OCc1ccccc1C
inactive: Potency [1] | Potency [2] | Potency [3] | Potency [4] | Potency [5]

CC(C)C1CC2=C(C(=O)OC(C)(C)O2)C(c2ccc(F)cc2)O1 (stereo not given)
inactive: Potency [1] | Potency [2] | activation [3] 4.14% [at 17.1 µM, percent relative to cAMP agonist control] | Potency [4] | activity change, negative = inhibition [5] -3.34% [at 30.8 µM]

CN(Cc1ccccc1)c1ncnc2onc(-c3ccc(F)cc3)c12
inactive: Potency [1] | Potency [2] | Potency [3] | Potency [4] | Potency [5]

CC1=NOC(=O)/C1=C\c1ccc(-c2cc(Cl)ccc2Cl)o1
active: Potency [1] 23.9 µM | Potency [4] 75.7 µM
inactive: Potency [2] | Potency [3] | Potency [5]
